Targets with a hit are over-represented here; the source holds about 7,900 in all. About 0.6% of all pairs of compound and target were hits. A number with no mark means an inactive call.
How the values were obtained:
Test in all cases: log2 fold change, soluble protein after heating vs DMSO (PISA); higher = thermal stabilisation; K562 cells, 10 uM, 30 min; active = over 0.2 and 3.5 SD of the protein, either way, in both replicates (recomputed)
bafetinib = compound: Cc1ccc(NC(=O)c2ccc(CN3CC[C@H](N(C)C)C3)c(C(F)(F)F)c2)cc1Nc1nccc(-c2cncnc2)n1 [bafetinib]
In short: (§1)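 K562 cells at 2×10^6 cells/mL were exposed to 10 μM compound for 30 min, then aliquots were heated for 3 min across 48°C-58°C, pooled, and extracted in PBS containing 0.5% NP-40 at 4°C. The supernatant after 21,000xg for 90 min was taken as soluble protein and measured by TMTpro 16plex LC-MS/MS with channel sums equalised. Thermal stability is reported relative to control samples, with values from duplicates. Fold changes are given on a log2 scale.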

[1] = compound: Cc1cccc(CC(=O)N2CCc3c2ccc(-c2cn(C)c4ncnc(N)c24)c3F)n1
In short: as §1

nilotinib = compound: Cc1cn(-c2cc(NC(=O)c3ccc(C)c(Nc4nccc(-c5cccnc5)n4)c3)cc(C(F)(F)F)c2)cn1 [nilotinib]
In short: as §1

[2] = compound: Cc1nc(Nc2n[nH]c3c2CN(C(=O)N[C@H](CN(C)C)c2ccccc2)C3(C)C)c2sccc2n1
In short: as §1

dasatinib = compound: Cc1nc(Nc2ncc(C(=O)Nc3c(C)cccc3Cl)s2)cc(N2CCN(CCO)CC2)n1 [dasatinib]
In short: as §1

[3] = compound: Cc1ncc(-c2ccnc(Nc3ccc(S(C)(=O)=O)cc3)n2)n1C(C)C
In short: as §1

[4] = compound: Cn1cc(-c2ccc3c(c2)CCN3C(=O)Cc2cccc(C(F)(F)F)c2)c2c(N)ncnc21
In short: as §1

[5] = compound: Cn1cc(-c2ccc3nnc(C(F)(F)c4ccc5ncccc5c4)n3n2)cn1
In short: as §1

tipifarnib = compound: Cn1cncc1[C@@](N)(c1ccc(Cl)cc1)c1ccc2c(c1)c(-c1cccc(Cl)c1)cc(=O)n2C [tipifarnib]
In short: as §1

mubritinib = compound: FC(F)(F)c1ccc(/C=C/c2nc(COc3ccc(CCCCn4ccnn4)cc3)co2)cc1 [mubritinib]
In short: as §1

Chain of UniProt P51571 (P51571 whole entry, looked up): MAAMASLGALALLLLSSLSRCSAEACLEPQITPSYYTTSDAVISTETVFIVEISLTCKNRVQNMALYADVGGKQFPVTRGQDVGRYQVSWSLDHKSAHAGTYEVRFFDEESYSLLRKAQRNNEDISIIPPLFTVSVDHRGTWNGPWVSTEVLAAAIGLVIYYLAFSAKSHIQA
Chain of UniProt P31641 (P31641 whole entry, looked up): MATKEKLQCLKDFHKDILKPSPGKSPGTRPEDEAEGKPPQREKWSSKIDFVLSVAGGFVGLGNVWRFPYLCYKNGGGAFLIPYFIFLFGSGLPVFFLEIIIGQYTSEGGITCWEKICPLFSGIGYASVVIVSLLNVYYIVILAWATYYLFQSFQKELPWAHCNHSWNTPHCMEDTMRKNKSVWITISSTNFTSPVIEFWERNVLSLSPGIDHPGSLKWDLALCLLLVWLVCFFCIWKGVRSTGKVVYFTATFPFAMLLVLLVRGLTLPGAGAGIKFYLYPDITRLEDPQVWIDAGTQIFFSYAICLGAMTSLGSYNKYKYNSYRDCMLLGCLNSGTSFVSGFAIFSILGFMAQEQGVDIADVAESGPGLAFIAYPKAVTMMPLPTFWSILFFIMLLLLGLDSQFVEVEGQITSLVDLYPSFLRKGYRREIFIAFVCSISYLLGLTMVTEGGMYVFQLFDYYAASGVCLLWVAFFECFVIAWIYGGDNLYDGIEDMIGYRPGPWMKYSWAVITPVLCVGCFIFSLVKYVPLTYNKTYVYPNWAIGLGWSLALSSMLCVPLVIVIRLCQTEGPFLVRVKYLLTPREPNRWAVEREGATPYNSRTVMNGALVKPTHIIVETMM
Chain of UniProt Q96DI7 (Q96DI7 whole entry, looked up): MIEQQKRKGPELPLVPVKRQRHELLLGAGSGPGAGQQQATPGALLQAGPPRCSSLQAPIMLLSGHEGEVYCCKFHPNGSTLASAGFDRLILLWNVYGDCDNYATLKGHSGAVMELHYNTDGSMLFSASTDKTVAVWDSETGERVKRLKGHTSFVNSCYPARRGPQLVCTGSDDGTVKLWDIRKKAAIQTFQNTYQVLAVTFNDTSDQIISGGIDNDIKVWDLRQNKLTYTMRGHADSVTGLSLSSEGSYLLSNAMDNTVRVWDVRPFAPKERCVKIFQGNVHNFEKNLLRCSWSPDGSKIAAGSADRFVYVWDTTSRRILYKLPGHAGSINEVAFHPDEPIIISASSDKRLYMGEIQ
Chain of UniProt Q9UNH7 (Q9UNH7 whole entry, looked up): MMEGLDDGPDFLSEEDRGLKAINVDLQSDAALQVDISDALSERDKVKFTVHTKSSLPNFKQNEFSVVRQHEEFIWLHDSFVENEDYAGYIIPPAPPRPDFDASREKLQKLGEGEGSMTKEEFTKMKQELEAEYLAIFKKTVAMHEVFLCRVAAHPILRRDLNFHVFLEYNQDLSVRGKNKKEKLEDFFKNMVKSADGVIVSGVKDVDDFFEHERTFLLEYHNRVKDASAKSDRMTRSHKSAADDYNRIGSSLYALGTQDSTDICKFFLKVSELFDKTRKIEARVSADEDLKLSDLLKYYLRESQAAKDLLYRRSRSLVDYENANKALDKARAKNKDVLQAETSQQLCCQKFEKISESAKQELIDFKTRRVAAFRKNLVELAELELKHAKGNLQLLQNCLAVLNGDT
Chain of UniProt Q9NQZ5 (Q9NQZ5 whole entry, looked up): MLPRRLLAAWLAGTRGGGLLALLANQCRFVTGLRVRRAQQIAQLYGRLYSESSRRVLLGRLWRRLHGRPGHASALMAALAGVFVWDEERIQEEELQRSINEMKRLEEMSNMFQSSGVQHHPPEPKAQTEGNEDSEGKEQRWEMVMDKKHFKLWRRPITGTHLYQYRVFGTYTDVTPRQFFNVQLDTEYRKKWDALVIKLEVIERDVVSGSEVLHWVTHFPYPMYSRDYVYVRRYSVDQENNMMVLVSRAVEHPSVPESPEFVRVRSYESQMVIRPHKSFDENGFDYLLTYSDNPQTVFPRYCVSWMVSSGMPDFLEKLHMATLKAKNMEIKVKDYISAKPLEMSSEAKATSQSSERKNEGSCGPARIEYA
Chain of UniProt Q16594 (Q16594 whole entry, looked up): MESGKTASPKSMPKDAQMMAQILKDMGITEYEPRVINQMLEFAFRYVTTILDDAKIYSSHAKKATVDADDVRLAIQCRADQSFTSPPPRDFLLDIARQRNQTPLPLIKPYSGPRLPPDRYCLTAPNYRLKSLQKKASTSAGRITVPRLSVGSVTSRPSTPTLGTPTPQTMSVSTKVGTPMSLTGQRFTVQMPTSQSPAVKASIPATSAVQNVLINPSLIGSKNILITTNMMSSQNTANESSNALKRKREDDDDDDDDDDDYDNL
Chain of UniProt P08579 (P08579 whole entry, looked up): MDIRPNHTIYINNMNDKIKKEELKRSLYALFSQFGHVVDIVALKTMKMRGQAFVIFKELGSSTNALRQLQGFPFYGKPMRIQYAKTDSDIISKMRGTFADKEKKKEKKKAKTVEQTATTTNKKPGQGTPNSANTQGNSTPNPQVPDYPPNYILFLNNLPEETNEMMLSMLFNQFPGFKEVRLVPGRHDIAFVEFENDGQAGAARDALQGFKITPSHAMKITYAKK
Chain of UniProt Q9Y5M8 (Q9Y5M8 whole entry, looked up): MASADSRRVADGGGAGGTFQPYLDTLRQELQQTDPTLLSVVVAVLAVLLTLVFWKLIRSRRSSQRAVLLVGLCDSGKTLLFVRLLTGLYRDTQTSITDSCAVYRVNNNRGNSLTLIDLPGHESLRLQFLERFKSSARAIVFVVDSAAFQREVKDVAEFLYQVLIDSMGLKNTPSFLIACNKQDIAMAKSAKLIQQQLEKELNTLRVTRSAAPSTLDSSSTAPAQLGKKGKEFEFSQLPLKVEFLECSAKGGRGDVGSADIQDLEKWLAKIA
Chain of UniProt P53597 (P53597 whole entry, looked up): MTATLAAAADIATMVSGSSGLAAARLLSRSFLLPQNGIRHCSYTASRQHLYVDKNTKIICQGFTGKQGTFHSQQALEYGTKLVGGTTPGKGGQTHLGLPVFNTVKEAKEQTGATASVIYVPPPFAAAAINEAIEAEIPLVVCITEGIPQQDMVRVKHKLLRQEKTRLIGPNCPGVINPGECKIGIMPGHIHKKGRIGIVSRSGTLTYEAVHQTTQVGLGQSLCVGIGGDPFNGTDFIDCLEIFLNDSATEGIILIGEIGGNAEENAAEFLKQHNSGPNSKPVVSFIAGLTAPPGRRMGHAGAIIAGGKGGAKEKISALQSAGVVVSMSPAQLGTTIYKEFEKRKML
Chain of UniProt P63165 (P63165 whole entry, looked up): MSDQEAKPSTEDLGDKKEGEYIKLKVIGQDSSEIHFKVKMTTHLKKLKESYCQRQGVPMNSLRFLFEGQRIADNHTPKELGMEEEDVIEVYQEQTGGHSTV
Chain of UniProt P35270 (P35270 whole entry, looked up): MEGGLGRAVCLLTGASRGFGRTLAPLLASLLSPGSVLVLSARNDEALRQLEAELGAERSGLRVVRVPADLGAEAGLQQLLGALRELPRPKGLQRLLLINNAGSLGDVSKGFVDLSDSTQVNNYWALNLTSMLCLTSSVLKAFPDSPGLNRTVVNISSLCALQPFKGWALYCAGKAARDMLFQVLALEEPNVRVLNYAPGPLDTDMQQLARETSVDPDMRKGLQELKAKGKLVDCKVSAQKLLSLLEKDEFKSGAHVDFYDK
Chain of UniProt Q15527 (Q15527 whole entry, looked up): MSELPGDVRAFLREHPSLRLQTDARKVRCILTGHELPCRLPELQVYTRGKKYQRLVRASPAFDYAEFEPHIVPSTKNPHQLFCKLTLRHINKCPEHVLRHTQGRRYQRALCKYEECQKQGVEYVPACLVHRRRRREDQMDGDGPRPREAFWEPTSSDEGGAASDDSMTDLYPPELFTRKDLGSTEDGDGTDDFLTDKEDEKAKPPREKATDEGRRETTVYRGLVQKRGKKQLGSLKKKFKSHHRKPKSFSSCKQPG
Chain of UniProt Q9UBP0 (Q9UBP0 whole entry, looked up): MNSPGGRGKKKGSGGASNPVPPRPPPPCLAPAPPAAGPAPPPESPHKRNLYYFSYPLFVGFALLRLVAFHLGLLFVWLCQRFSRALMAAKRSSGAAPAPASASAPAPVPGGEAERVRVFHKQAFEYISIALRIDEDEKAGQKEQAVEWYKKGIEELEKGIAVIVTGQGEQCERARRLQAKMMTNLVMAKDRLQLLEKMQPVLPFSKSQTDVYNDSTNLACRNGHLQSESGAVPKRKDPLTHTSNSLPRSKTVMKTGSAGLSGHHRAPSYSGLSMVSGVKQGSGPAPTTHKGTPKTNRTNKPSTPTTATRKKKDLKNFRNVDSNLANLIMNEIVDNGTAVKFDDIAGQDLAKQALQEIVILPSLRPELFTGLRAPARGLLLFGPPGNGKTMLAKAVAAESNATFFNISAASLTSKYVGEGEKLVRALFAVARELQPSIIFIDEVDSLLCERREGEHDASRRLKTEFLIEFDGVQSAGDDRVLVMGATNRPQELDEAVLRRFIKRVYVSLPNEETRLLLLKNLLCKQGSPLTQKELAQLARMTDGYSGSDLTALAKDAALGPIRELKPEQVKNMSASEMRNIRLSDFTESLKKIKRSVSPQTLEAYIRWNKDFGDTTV
Chain of UniProt Q969X1 (Q969X1 whole entry, looked up): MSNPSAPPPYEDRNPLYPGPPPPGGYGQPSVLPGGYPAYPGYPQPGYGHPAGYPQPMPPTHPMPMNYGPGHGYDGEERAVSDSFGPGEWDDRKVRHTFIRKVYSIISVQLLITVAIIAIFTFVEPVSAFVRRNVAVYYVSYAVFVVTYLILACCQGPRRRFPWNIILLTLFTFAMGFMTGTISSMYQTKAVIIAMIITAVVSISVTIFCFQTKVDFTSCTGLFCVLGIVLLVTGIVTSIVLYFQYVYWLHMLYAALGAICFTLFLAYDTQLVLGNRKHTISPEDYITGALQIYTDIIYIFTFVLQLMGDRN

| Target | log2 fold change (bafetinib) | log2 fold change [1] | log2 fold change (nilotinib) | log2 fold change [2] | log2 fold change (dasatinib) | log2 fold change [3] | log2 fold change [4] | log2 fold change [5] | log2 fold change (tipifarnib) | log2 fold change (mubritinib) |
| --- | --- | --- | --- | --- | --- | --- | --- | --- | --- | --- |
| SSR4 (UniProt P51571) | -0.011 | -0.057 | -0.001 | 0.021 | -0.028 | -0.005 | 0.067 | 0.026 | -0.063 | 0.003 |
| TAF9 (UniProt Q16594) | -0.076 | -0.026 | 0.061 | -0.031 | 0.146 | -0.086 | -0.12 | -0.011 | 0.077 | -0.005 |
| SNRPB2 (UniProt P08579) | -0.034 | -0.081 | 0.04 | 0.048 | 0.075 | 0.135 | -0.116 | -0.025 | 0.084 | 0.045 |
| SNX6 (UniProt Q9UNH7) | -0.132 | 0.138 | -0.214 | 0.012 | -0.176 | -0.47 (active) | 0.094 | 0.019 | -0.045 | 0.058 |
| TMBIM1 (UniProt Q969X1) | 0.068 | -0.07 | 0.168 | -0.044 | -0.01 | 0.149 | -0.06 | -0.105 | -0.318 | 0.025 |
| STARD7 (UniProt Q9NQZ5) | -0.043 | 0.109 | -0.057 | 0.081 | -0.035 | 0.094 | 0.021 | -0.007 | -0.026 | 0.032 |
| SNRNP40 (UniProt Q96DI7) | 0.018 | -0.023 | 0.054 | 0.166 | 0.1 | 0.119 | -0.051 | -0.021 | 0.038 | 0.006 |
| SUCLG1 (UniProt P53597) | -0.065 | -0.01 | -0.077 | 0.029 | -0.025 | -0.008 | 0.027 | 0.078 | -0.008 | -0.273 (active) |
| SUMO1 (UniProt P63165) | -0.071 | -0.023 | -0.022 | -0.078 | 0.041 | -0.04 | -0.209 | -0.068 | -0.35 | 0.001 |
| SLC6A6 (UniProt P31641) | -0.001 | -0.018 | 0.064 | -0.015 | -0.069 | 0.068 | -0.011 | -0.006 | 0.002 | 0.024 |
| SPR (UniProt P35270) | -0.062 | -0.102 | -0.04 | -0.012 | 0.467 (active) | -0.029 | 0.144 | 0.298 | 0.499 (active) | -0.083 |
| SPAST (UniProt Q9UBP0) | -0.015 | -0.057 | -0.05 | -0.054 | -0.246 (active) | 0.026 | 0.099 | -0.022 | -0.065 | 0.036 |
| SURF2 (UniProt Q15527) | -0.103 | 0.039 | 0.054 | -0.048 | -0.02 | 0.082 | -0.012 | 0.053 | 0.034 | -0.013 |
| SMPD4 isoform 4 (UniProt Q9NXE4) | -0.031 | 0.122 | -0.1 | -0.076 | -0.037 | 0.025 | 0.098 | 0.04 | -0.016 | 0.148 |
| SRPRB (UniProt Q9Y5M8) | 0.107 | 0.14 | 0.035 | 0.026 | -0.094 | 0.121 | 0.076 | 0.031 | -0.123 | 0.134 |

From the supplement of paper PMC10849652
